Measured values reported in the supplement of paper PMC10646978.
± gives the standard deviation.

How the values were obtained:
Settings in all cases: modulator concentration 10 µM
[1] = system: RAW-Dual (murine macrophage reporter line); experiment: NF-kB reporter (SEAP) activity fold change vs agonist alone; higher = enhanced NF-kB activity
In short: (§1)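 RAW-Dual murine macrophage reporter cells were plated at 50 000 per well in 384-well plates, pin-transferred compound to 10 μM final, and pre-incubated for 1 hour at 37 °C before a PRR agonist was added and the cells incubated overnight. NF-κB activity was read from supernatant SEAP with QUANTI-Blue at 620 nm absorbance, and IRF activity from Lucia luciferase with QUANTI-Luc by luminescence. Each signal was expressed as fold change by dividing by the mean agonist-only control on the same plate. Two replicate plates were averaged, with errors obtained by propagation.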

[2] = system: RAW-Dual (murine macrophage reporter line); experiment: IRF reporter (Lucia luciferase) activity fold change vs agonist alone; higher = enhanced IRF activity
In short: as §1

[3] = system: RAW-Dual (murine macrophage reporter line); experiment: viability score (confluency relative to resting cells, overnight) (fraction); higher = more viable, active = viable (0.7 or more)
In short: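 Two confluency masks, generated with IncuCyte software over all imaged wells, were applied to IncuCyte images of RAW-Dual macrophages. The cells, in 384-well plates, had been exposed overnight to 10 μM final compound. The viability score is confluency as a fraction of resting cells, and a compound met the cutoff only with both masks above 70% of resting cells.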

[4] = agonist: CpG ODN 1826 0.5 ug/mL

Compound | NF-kB reporter [1, 4] | NF-kB reporter ([1]; agonist: LPS 0.1 ug/mL) | NF-kB reporter ([1]; agonist: MPLA […]) | IRF reporter ([2]; agonist: 3'3'-cGAMP 10 ug/mL) | IRF reporter ([2]; agonist: LPS 0.1 ug/mL) | IRF reporter ([2]; agonist: MPLA […]) | viability score [3]
CC1(C)CCCC2=C1CC1C(=O)NC(=O)C1C2 (stereo not given) | 0.88 ± 0.079 | 0.977 ± 0.076 | 0.948 ± 0.14 | 0.953 ± 0.085 | 1.16 ± 0.2 | 1.32 ± 0.33 | 1.03 (active)
O=C(CCCCCN1C(=O)c2cccc3cccc(c23)C1=O)NO | 1.71 ± 0.32 | 1.43 ± 0.12 | 4.2 ± 0.32 | 0.062 ± 0.0017 | 0.581 ± 0.061 | 0.632 ± 0.12 | 0.536 (inactive)
CN1CCN(CCCN2c3ccccc3Sc3ccc(Cl)cc32)CC1.O=C(O)/C=C\C(=O)O.O=C(O)/C=C\C(=O)O | 1.01 ± 0.049 | 1.14 ± 0.098 | 2.15 ± 0.15 | 0.14 ± 0.012 | 0.479 ± 0.12 | 0.435 ± 0.13 | 0.86 (active)
O=C(NCCCc1cnc2ncnn2c1)c1cccc2ccccc12 | 0.88 ± 0.039 | 0.857 ± 0.071 | 1.06 ± 0.059 | 1.02 ± 0.057 | 1.23 ± 0.14 | 1.45 ± 0.39 | 0.98 (active)
NC(=O)CCC(N)C(=O)O (stereo not given) | 1.13 ± 0.32 | 0.935 ± 0.051 | 1.03 ± 0.1 | 0.883 ± 0.049 | 1.1 ± 0.16 | 0.999 ± 0.097 | 0.997 (active)
COc1ccc(-c2ccc(OCCNC(=O)Cc3ccc(Br)cc3)nn2)cc1 | 0.959 ± 0.049 | 1.08 ± 0.084 | 0.908 ± 0.055 | 1.02 ± 0.085 | 1.09 ± 0.2 | 1.07 ± 0.31 | 1 (active)
Br.O=S(=O)(c1ccc(-c2csc(Nc3cccc4ccccc34)n2)cc1)N1CCOCC1 | 0.907 ± 0.077 | 1.01 ± 0.089 | 1 ± 0.061 | 0.769 ± 0.053 | 1.25 ± 0.08 | 1.12 ± 0.32 | 1 (active)
CCOc1ccccc1NC(=O)N1CCCC1CS(=O)(=O)c1ccccc1 (stereo not given) | 1.01 ± 0.062 | 1.15 ± 0.093 | 0.954 ± 0.046 | 1.09 ± 0.057 | 1.3 ± 0.087 | 1.14 ± 0.16 | 0.989 (active)
COC(=O)C1=CN(CC2CCCO2)C=C(C(=O)OC)C1c1cccc(Br)c1 (stereo not given) | 0.886 ± 0.18 | 0.871 ± 0.088 | 0.944 ± 0.073 | 0.975 ± 0.037 | 1.21 ± 0.13 | 1.29 ± 0.13 | 1 (active)
CCOC(=O)C1=C(C)NC(=Cc2ccccc2[N+](=O)[O-])C1=O | 1.66 ± 0.13 | 0.864 ± 0.2 | 0.872 ± 0.13 | 0.275 ± 0.024 | 0.0881 ± 0.019 | 0.064 ± 0.016 | 0.755 (active)
O=S(=O)(c1ccc(F)cc1)N1CCC(c2nc3ccccc3[nH]2)CC1 | 1.19 ± 0.085 | 1.08 ± 0.082 | 1.03 ± 0.028 | 0.913 ± 0.033 | 1.01 ± 0.093 | 0.997 ± 0.15 | 0.964 (active)
c1ccc2sc(SCCCCSc3nc4ccccc4s3)nc2c1 | 1.11 ± 0.087 | 1.02 ± 0.1 | 0.938 ± 0.035 | 0.953 ± 0.14 | 1.06 ± 0.1 | 0.977 ± 0.17 | 0.998 (active)
O=C1c2ccccc2C(=O)c2c1ccc(O)c2O | 1.03 ± 0.098 | 1.06 ± 0.054 | 1.02 ± 0.027 | 0.948 ± 0.084 | 0.949 ± 0.039 | 0.978 ± 0.076 | 0.999 (active)
CC1=C(C(=O)OCc2ccc3c(c2)OCO3)C(c2ccc(Cl)c(Cl)c2)NC(=O)N1 (stereo not given) | 1.04 ± 0.17 | 1.13 ± 0.083 | 1.11 ± 0.1 | 0.458 ± 0.025 | 0.712 ± 0.093 | 0.772 ± 0.15 | 1.01 (active)
COc1ccc2[nH]c(S(=O)Cc3ncc(C)c(OC)c3C)nc2n1 (stereo not given) [Prestw-1351] | 0.872 ± 0.15 | 1.15 ± 0.16 | 0.994 ± 0.11 | 0.819 ± 0.029 | 1.11 ± 0.14 | 1.24 ± 0.13 | 0.974 (active)
